Measurements reported in PubChem BioAssay.
Inconclusive results are not listed. Activity calls are given as the source filed them. Unless noted, no cut-off is given here; in the data, nearly all actives have AC50 up to about 26 µM.

How the values were obtained:
[1] = viability loss in pontine glioma line – cell-based, SU-DIPG-XVII, MIPE5.0, CellTiter-Glo, qHTS, dose response (AID 1347060); conditions: CellTiter-Glo ATP luminescence;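 for AC50: cells exposed to compound for 48 hours before viability readout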
[2] = viability loss in pontine glioma line – cell-based, JHH-DIPG-1, MIPE4.0, CellTiter-Glo, qHTS, dose response (AID 1347062; cut-off not given, nearly all actives have AC50 up to about 27 µM;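 for AC50: cells exposed to compound for two days before readout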); conditions: JHH-DIPG-1 viability, CellTiter-Glo ATP luminescence
[3] = viability loss in pontine glioma line – cell-based, SU-DIPG-XIII, MIPE5.0, CellTiter-Glo, qHTS, dose response (AID 1347064; cut-off not given, nearly all actives have AC50 up to about 23 µM;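 for AC50: cells exposed to compound for 48 hours before the viability read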); conditions: CellTiter-Glo ATP luminescence
[4] = viability loss in pontine glioma line – cell-based, SU-DIPG-XXV, MIPE5.0, CellTiter-Glo, qHTS, dose response (AID 1347065); conditions: CellTiter-Glo ATP luminescence;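 note: cells exposed to compound for 48 hours before ATP readout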
[5] = growth inhibition of DIPG cells – cell-based, MIPE4.0 library, CellTiter-Glo luminescence, qHTS (AID 1347066; cut-off not given, nearly all actives have AC50 up to about 30 µM;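 note: cells exposed to compound for 48 hours before readout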); conditions: SU-DIPG-VI viability, CellTiter-Glo ATP luminescence
[6] = JHH-DIPG-1 glioma cell viability, MIPE5.0 library, CellTiter-Glo luminescence, qHTS (AID 1347067); conditions: JHH-DIPG-1 glioma viability, CellTiter-Glo ATP luminescence;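 note: cells exposed to compound for 48 hours before readout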
[7] = growth inhibition of DIPG cells – cell-based, MIPE5.0 library, qHTS (AID 1347068; cut-off not given, nearly all actives have IC50 up to about 30 µM;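 for IC50: cells exposed to compound for 48 hours before viability readout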); conditions: SU-DIPG-XXV viability
[8] = compounds altering HSF1 focus formation in cells – imaging, Selleck Cancer Library (AID 1347162; in the data active = plate-normalised HSF1 focus index below about 0.46); conditions: human cells, HSF1 nuclear foci imaging, at 10 µM; SSMD: measured here: HSF1 foci SSMD mean; cell count: measured here: cell number; plate-normalised HSF1 focus index: stronger effect = lower value
[9] = viability loss with induced miR-34 in A549 – imaging, A549 dox-inducible miR-34, nuclei and caspase counts, primary screen (AID 1347080;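 active = compounds whose cell count with miR-34 switched on is under 0.7 times the count with it off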); conditions: A549 miR-34 inducible, Hoechst nuclei count, 48 h
[10] = MELAS cybrid and Rieske KO viability enhancers – cell-based, MELAS cybrids, Rieske KO mouse fibroblasts, CellTiter-Glo, primary screen (AID 1508586;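 active = mean z-score across replicates of 1.96 or higher in either the MELAS or the Rieske mutant cell line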;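 note: z relative to plate mean and SD of compound and empty wells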); conditions: low glucose
[11] = drug combination growth inhibition, ovarian cancer – cell-based, oncology-focused library, rucaparib conditional, profiling panel (AID 1508598;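 active = normalized viability below 100% at a tested concentration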); conditions: patient-derived ovarian cancer cells, CellTiter-Glo viability, 144 h, stronger effect = lower value
[12] = stronger effect = lower value, cell number ratio, induced over uninduced
[13] = measured here: relative caspase fold change +Dox/-Dox
[14] = measured here: total cells with miR-34 induction, stronger effect = lower value
[15] = measured here: total cells without miR-34 induction
[16] = MELAS cybrid survival, CellTiter-Glo 48 h, stronger effect = higher value
[17] = Rieske KO mouse fibroblast survival, CellTiter-Glo 72 h

O=S(=O)(O)c1ccc2cc(N=Nc3cc(S(=O)(=O)O)c4cccnc4c3O)ccc2c1
inactive: outcome [1] | outcome [2] | outcome [3] | outcome [4] | outcome [5] | outcome [6] | outcome [7]

CC[C@]12C=CCN3CC[C@@]4(c5cc([C@@]6(C(=O)OC)C[C@H]7C[C@@H](C(C)(F)F)CN(Cc8c6[nH]c6ccccc86)C7)c(OC)cc5N(C)[C@H]4[C@@](O)(C(=O)OC)[C@@H]1OC(C)=O)[C@@H]32
active: AC50 [1] 0.0783 µM | AC50 [2] 0.469 µM | AC50 [3] 1.75 µM | AC50 [4] 0.111 µM | AC50 [5] 8.33 µM | AC50 [6] 0.312 µM | IC50 [7] 0.35 µM

Cn1cc(/C=C/C(=O)c2cccc(F)c2)cc1/C=C/C(=O)NO
inactive: outcome [2] | outcome [5]
active: AC50 [1] 3.72 µM | AC50 [3] 2.35 µM | AC50 [4] 5.25 µM | AC50 [6] 13.2 µM

CN(C)c1ccccc1CN1CCCN(Cc2ccccc2N(C)C)C1c1ccncc1
active: AC50 [1] 26.3 µM | AC50 [2] 20.9 µM
1.08: SSMD [8]
inactive: outcome [4] | outcome [5] | outcome [7] | plate-normalised HSF1 focus index [8] 1.07
6990: cell count [8]

COc1ccc(S(=O)(=O)Nc2cccnc2Nc2ccc(O)cc2)cc1
962: cell count [9, 15]
inactive: fold change [9, 12] 1.24 | plate-normalised HSF1 focus index [8] 1.07 | z-score [10, 16] 0.679 | viability ([11]; at 0.000305 µM, OCI-C5x cells, with rucaparib 10 µM, 100% = cells with rucaparib alone) 111% | viability ([11]; at 0.000305 µM, OCI-C5x cells, without rucaparib) 122% | viability ([11]; at 0.000305 µM, OCI-P5x cells, with rucaparib 20 µM, 100% = cells with rucaparib alone) 117% | viability ([11]; at 0.000305 µM, OCI-P5x cells, without rucaparib) 128% | viability ([11]; at 0.00122 µM, OCI-C5x cells, with rucaparib 10 µM, 100% = cells with rucaparib alone) 119% | viability ([11]; at 0.00122 µM, OCI-C5x cells, without rucaparib) 133% | viability ([11]; at 0.00122 µM, OCI-P5x cells, with rucaparib 20 µM, 100% = cells with rucaparib alone) 118% | viability ([11]; at 0.00122 µM, OCI-P5x cells, without rucaparib) 119% | viability ([11]; at 0.00488 µM, OCI-C5x cells, with rucaparib 10 µM, 100% = cells with rucaparib alone) 119% | viability ([11]; at 0.00488 µM, OCI-C5x cells, without rucaparib) 133% | viability ([11]; at 0.00488 µM, OCI-P5x cells, with rucaparib 20 µM, 100% = cells with rucaparib alone) 112% | viability ([11]; at 0.00488 µM, OCI-P5x cells, without rucaparib) 121% | viability ([11]; at 0.0195 µM, OCI-C5x cells, with rucaparib 10 µM, 100% = cells with rucaparib alone) 113% | viability ([11]; at 0.0195 µM, OCI-C5x cells, without rucaparib) 128% | viability ([11]; at 0.0195 µM, OCI-P5x cells, with rucaparib 20 µM, 100% = cells with rucaparib alone) 108% | viability ([11]; at 0.0195 µM, OCI-P5x cells, without rucaparib) 122% | viability ([11]; at 0.0781 µM, OCI-C5x cells, with rucaparib 10 µM, 100% = cells with rucaparib alone) 110% | viability ([11]; at 0.0781 µM, OCI-C5x cells, without rucaparib) 134% | viability ([11]; at 0.0781 µM, OCI-P5x cells, with rucaparib 20 µM, 100% = cells with rucaparib alone) 111% | viability ([11]; at 0.0781 µM, OCI-P5x cells, without rucaparib) 111%
1.94: SSMD [8]
0.79: fold change [9, 13]
active: AC50 [1] 0.263 µM | AC50 [2] 0.166 µM | AC50 [3] 0.468 µM | AC50 [6] 0.468 µM | IC50 [7] 10.5 µM | viability ([11]; at 0.313 µM, OCI-C5x cells, with rucaparib 10 µM, 100% = cells with rucaparib alone) 58.8% | viability ([11]; at 0.313 µM, OCI-C5x cells, without rucaparib) 76.1% | viability ([11]; at 0.313 µM, OCI-P5x cells, with rucaparib 20 µM, 100% = cells with rucaparib alone) 94.4% | viability ([11]; at 0.313 µM, OCI-P5x cells, without rucaparib) 28.4% | viability ([11]; at 1.25 µM, OCI-C5x cells, with rucaparib 10 µM, 100% = cells with rucaparib alone) 50% | viability ([11]; at 1.25 µM, OCI-C5x cells, without rucaparib) 49.6% | viability ([11]; at 1.25 µM, OCI-P5x cells, with rucaparib 20 µM, 100% = cells with rucaparib alone) 72.9% | viability ([11]; at 1.25 µM, OCI-P5x cells, without rucaparib) 23% | viability ([11]; at 5 µM, OCI-C5x cells, with rucaparib 10 µM, 100% = cells with rucaparib alone) 43.3% | viability ([11]; at 5 µM, OCI-C5x cells, without rucaparib) 62% | viability ([11]; at 5 µM, OCI-P5x cells, with rucaparib 20 µM, 100% = cells with rucaparib alone) 70.9% | viability ([11]; at 5 µM, OCI-P5x cells, without rucaparib) 17.9%
7150: cell count [8]
1190: cell count [9, 14]
-0.295: z-score [10, 17]

COc1cc2c(cc1OC)CC(=O)N(CCCN(C)C[C@H]1Cc3cc(OC)c(OC)cc31)CC2
inactive: outcome [1] | outcome [2] | outcome [3] | outcome [4] | outcome [5] | outcome [6] | outcome [7]

O=C1NC(=O)/C(=C/c2cccc(C(F)(F)F)c2)S1
inactive: outcome [1] | outcome [2] | outcome [4] | outcome [5] | outcome [6] | outcome [7]

O=C(Nc1ccccc1)Nc1ccc(-c2ccc(C(=O)[C@@H]3CCC[C@H]3C(=O)O)cc2)cc1
inactive: outcome [1] | outcome [2] | outcome [4] | outcome [5] | outcome [6] | outcome [7]

COCCOc1ccc2c(c1)ncn2-c1ccc2cccc(N3CCC(N)CC3)c2n1
active: AC50 [1] 11.8 µM | AC50 [2] 9.35 µM | AC50 [3] 9.34 µM | AC50 [4] 11.8 µM | IC50 [7] 18.6 µM
-2.41: z-score [10, 17]
1320: cell count [9, 15]
1460: cell count [9, 14]
0.953: fold change [9, 13]
inactive: fold change [9, 12] 1.1 | z-score [10, 16] 0.564

O=C(Nc1cc(Cl)cc2c1[nH]c1cnccc12)c1cccnc1
inactive: outcome [1] | outcome [2] | outcome [3] | outcome [4] | outcome [5] | outcome [6] | outcome [7]

C[C@@H]1CN(Cc2ccc(F)cc2)[C@@H](C)CN1C(=O)c1cc2c(C(=O)C(=O)N(C)C)cn(C)c2cc1Cl
inactive: outcome [1] | outcome [2] | outcome [3] | outcome [7]

COc1ccc(C2=N[C@H](c3ccc(Cl)cc3)[C@H](c3ccc(Cl)cc3)N2C(=O)N2CCNC(=O)C2)c(OC(C)C)c1
active: AC50 [1] 14.8 µM | AC50 [2] 23.5 µM | AC50 [3] 16.6 µM | AC50 [4] 10.5 µM
inactive: outcome [5] | outcome [7]

CCCNS(=O)(=O)Nc1ncnc(OCCOc2ncc(Br)cn2)c1-c1ccc(Br)cc1
-0.0447: z-score [10, 17]
8090: cell count [9, 14]
8750: cell count [9, 15]
inactive: outcome [1] | outcome [2] | outcome [3] | outcome [5] | outcome [6] | outcome [7] | fold change [9, 12] 0.925 | z-score [10, 16] -0.373
0.512: fold change [9, 13]

O=C(O)CCNc1cc(N2CCc3ccccc3CC2)nc(-c2ccccn2)n1
inactive: outcome [1] | outcome [2] | outcome [3] | outcome [4] | outcome [5] | outcome [6] | outcome [7]

COc1cc(N2CCC(N3CCN(C)CC3)CC2)ccc1Nc1ncc(Cl)c(Nc2ccccc2S(=O)(=O)C(C)C)n1
active: AC50 [1] 0.372 µM | AC50 [2] 18.7 µM | AC50 [3] 0.661 µM | AC50 [4] 0.59 µM | AC50 [6] 1.05 µM | IC50 [7] 2.35 µM
1.02: SSMD [8]
6520: cell count [8]
inactive: plate-normalised HSF1 focus index [8] 1.07
